# Values joined by “and” are separate entries in the source; they are usually repeats but may differ in a detail not shown here. Identical values can stand only once. Compounds without any hit were thinned out: in the full panel of roughly 83,000, 20% have a hit.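 Testing used 96-well plates and a 48-hour single-concentration exposure. Example: -40 means 40% of the starting cells died.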 Active and inactive are the calls of the source. How the source made its calls: active means growth percent below 10; inactive means the rest.
# Tested on: MDA-MB-468 breast
# Assay: NCI-60 one-dose screen, 48 h (100 = growth as untreated, 0 = no growth, -100 = all killed)
# Conditions: 10 µM unless noted
row,Structure (SMILES),growth
1,CC(=O)[C@@]12O[C@](C)(c3ccccc3)O[C@@H]1CC1C3CCC4=CC(=O)CC[C@]4(C)C3CC[C@@]12C (some centres undefined),32.8% (inactive)
2,N#Cc1c(-c2ccc(Cl)cc2)nc(NN=Cc2cccc(O)c2)nc1N1CCOCC1,87.4% (inactive)
3,CC(C)(C(=O)c1cccnc1)c1cccnc1,96.4% (inactive) and 96.1% (inactive)
4,O=C(Nc1nc2cccc(-c3ccc(CN4CCS(=O)(=O)CC4)cc3)n2n1)C1CC1,41.5% (inactive)
5,COc1cc(C(=O)/C=C/c2c(-c3cccs3)nc3sccn23)cc(OC)c1OC,-49.5% (active)
6,O=c1oc2ccc(Cl)cc2cc1-c1cs/c(=N/N=C\c2ccc(Cl)cc2)n1/N=C/c1ccc(Cl)cc1,114% (inactive)
7,CCOC(=O)CC1CSC(N/N=C(/C)c2cccc(C(F)(F)F)c2)=N1 (centres undefined),104% (inactive)
8,O=C1CC23OC4ON=C(Br)C4C2C(O)c2ccccc2N13 (centres undefined),106% (inactive)
9,COC(=O)c1cc([N+](=O)[O-])cc([N+](=O)[O-])c1Cl,-7.42% (active)
10,COc1ccc(C(C(=O)O)c2ccc(OC)cc2)cc1,113% (inactive)
11,O=C(O)c1c2c(nc3ccccc13)Cc1ccccc1-2,128% (inactive) and 89.3% (inactive)
12,O=C(O)Cc1ccc(Cl)cc1,106% (inactive)
13,NC(N)=Nc1ccc(Oc2cccc(NC(N)=Nc3ccc(Br)c(C(F)(F)F)c3)c2)cc1,4.68% (active)
14,COC(=O)C1(C(=O)OC)C2C(=O)C3C(C21)C3(C(=O)OC(C)(C)C)C(=O)OC(C)(C)C (centres undefined),99.4% (inactive)
15,NC(=S)N/N=C/c1ccc(Cl)s1,98.8% (inactive)
16,N=C1S/C(=C/c2ccc(-c3ccc4c(c3)C(=O)NC4=O)o2)C(=O)N1c1ccc(Br)cc1,51.6% (inactive)
17,O=C1OCC2=C1C(c1cccc(C(F)(F)F)c1)c1cc3c(cc1N2CCO)CCC3 (centres undefined),-1.26% (active)
18,Cn1c(=O)c2c3c(oc2c2ccccc21)C(=O)c1ccccc1C3=O,-9.91% (active)
19,CCOc1cc(/C=N\NC(=O)C[N+](C)(C)C)ccc1O,123% (inactive)
20,N#Cc1c(N)nnn1Cc1cc(=O)oc2c1ccc1ccccc12,106% (inactive)

row,Structure (SMILES),growth
1,O=C(CCCCCCN1CC(=O)N2[C@@H](c3ccccc3Br)c3[nH]c4ccccc4c3C[C@H]2C1=O)NO,36.2% (inactive)
2,CNCCCNc1nc2ccccc2c2c(=O)c3cc(OC)ccc3sc12,24.8% (inactive)
3,CCOC(=O)c1ccc(NC(=O)N2CC(C)OC(C)C2)cc1 (centres undefined),91.7% (inactive)
4,O=C1c2cccc3c(-c4ccc5c(c4)ncn5C4CCCCC4)ccc(c23)C(=O)N1CCO,78.9% (inactive)
5,O=[N+]([O-])c1cnc(N2CCN(CC3CC3)CC2)nc1N1CCN(CC2CC2)CC1,76.9% (inactive)
6,O=C(c1cc(-c2ccc(Cl)cc2)nc2ccccc12)N1N=C(c2ccccc2)CC1c1cc(-c2ccccc2)nn1-c1ccccc1 (centres undefined),89.6% (inactive)
7,O=c1ccn(C2CCCO2)c(=O)[nH]1 (centres undefined),104% (inactive)
8,C=C(C[n+]1ccccc1)[C@@H]1CC[C@]2(C(=O)OC)CC[C@]3(C)[C@H](CC[C@@H]4[C@@]5(C)CC[C@H](O)C(C)(C)[C@@H]5CC[C@]43C)[C@@H]12,86.3% (inactive)
9,N#Cc1c(-c2ccccc2)cc(-c2ccccc2)n(CCCC(=O)O)c1=O,-27.1% (active)
10,C=CC[P+](c1ccccc1)(c1ccccc1)c1ccccc1,10.9% (inactive)
11,CC(=O)[C@@H]1CC[C@]2(C(=O)n3ccnc3)CC[C@]3(C)[C@H](CC[C@@H]4[C@@]5(C)Cc6c([nH]c7ccccc67)C(C)(C)[C@@H]5CC[C@]43C)[C@@H]12,90.8% (inactive)
12,COC(=O)CNC(=O)[C@]12CCC(C)(C)C[C@H]1C1=CC[C@@H]3[C@@]4(C)Cc5c([nH]c6ccccc56)C(C)(C)[C@@H]4CC[C@@]3(C)[C@]1(C)CC2,102% (inactive)
13,COc1cc(C2C3=C(COC3=O)Nc3cc4c(cc32)OCO4)cc2c1OCO2 (centres undefined),-10.3% (active)
14,O=[N+]([O-])c1ccc2c(c1)Cc1cc(F)ccc1-2,53.9% (inactive)
15,Clc1ccc(Nc2ncnc3c2sc2ncccc23)cc1,23% (inactive)
16,Clc1cccc(Cl)c1Nc1ccc2nnc(-c3ccncc3)n2n1,104% (inactive)
17,O=C1C(=O)c2c(nc3ncccn23)-c2ccccc21,-64.9% (active)
18,Nc1nc(N)c2nc(CNc3ccc(C(=O)CC(CCC(=O)O)C(=O)O)cc3)cnc2n1 (centres undefined),65.4% (inactive)
19,NC(=O)N1N=C(c2cc3ccccc3oc2=O)CC1c1cn(-c2ccccc2)nc1-c1ccc(Cl)cc1 (centres undefined),36.9% (inactive)

# Reference: PubChem BioAssay (NCI)
